Measurements as given in PubChem BioAssay (EPA / NIEHS).
The source made the active and inactive calls. Rule for the calls: active = hit-call score of the fitted dose curve at least 0.9, where 1 is the maximum; inactive = score below 0.9.

Key:
Settings in all cases: mRNA level, 48 h; actives raise or lower the signal
[1] = read-out: CYP2C8 (gene 1558); assay: LTEA_HepaRG_CYP2C8: Life Technologies and Expression Analysis (LTEA) Assay for CYP2C8 using HepaRG (AID 2283483)
How it was run: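 This is a transcriptional endpoint in HepaRG cultures: 48 h exposure, highest concentration 100 uM. CYP2C8 mRNA is quantified by TaqMan qRT-PCR.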

[2] = read-out: CYP2C9 (gene 1559); assay: LTEA_HepaRG_CYP2C9: Life Technologies and Expression Analysis (LTEA) Assay for CYP2C9 using HepaRG (AID 2283484)
How it was run: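 Eight-point concentration-response (highest 100 uM, half-log dilutions) in HepaRG cells for 48 h; CYP2C9 expression by qRT-PCR normalized to ACTB, GAPDH, POLR2A. Bidirectional fit, DMSO baseline.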

[3] = read-out: CYP2E1 (gene 1571); assay: LTEA_HepaRG_CYP2E1: Life Technologies and Expression Analysis (LTEA) Assay for CYP2E1 using HepaRG (AID 2283485)
How it was run: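 CYP2E1 transcript was measured by TaqMan qRT-PCR in human HepaRG cultures after 48 h chemical exposure (top 100 uM, half-log steps, 0.5% DMSO vehicle). Housekeeping-gene normalization; gain or loss fitted relative to DMSO baseline.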

[4] = read-out: CYP4A11 (gene 1579); assay: LTEA_HepaRG_CYP4A11: Life Technologies and Expression Analysis (LTEA) Assay for CYP4A11 using HepaRG (AID 2283486)
How it was run: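 Readout is CYP4A11 mRNA induction or suppression (qRT-PCR, ACTB/GAPDH/POLR2A normalization) in human HepaRG cells after 48 h chemical treatment, concentrations to 100 uM in 0.5% DMSO, fitted bidirectionally against vehicle.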

[5] = read-out: Cytochrome P450 3A4 (Homo sapiens) (UniProt P08684); assay: LTEA_HepaRG_CYP3A4: Life Technologies and Expression Analysis (LTEA) Assay for CYP3A4 using HepaRG (AID 2283487)
How it was run: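 HepaRG, 48 h exposure, 8-pt CRC from 100 uM (half-log), 0.5% DMSO, duplicates; serum-free induction medium. Readout: CYP3A4 mRNA, qRT-PCR, ACTB/GAPDH/POLR2A normalization. Bidirectional fit vs DMSO.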

[6] = read-out: DNA damage-inducible transcript 3 (DDIT3), DDIT3 (gene 1649); assay: LTEA_HepaRG_DDIT3: Life Technologies and Expression Analysis (LTEA) Assay for DNA damage-inducible transcript 3 (DDIT3) using HepaRG (AID 2283488)
How it was run: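 qRT-PCR readout (Fluidigm TaqMan), housekeeping-normalized to ACTB, GAPDH, POLR2A. HepaRG cells, 48 h exposure, 8-point half-log series from 100 uM in 0.5% DMSO, duplicates. Gain or loss of signal fitted against DMSO baseline.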

[7] = read-out: Pro-epidermal growth factor (Homo sapiens) (UniProt P01133); assay: LTEA_HepaRG_EGF: Life Technologies and Expression Analysis (LTEA) Assay for Epidermal growth factor (EGF) using HepaRG (AID 2283489)
How it was run: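 EGF expression changes in human HepaRG cells are scored by bidirectional fitting relative to 0.5% DMSO controls. Chemicals are tested at eight half-log concentrations up to 100 uM for 48 h in serum-free induction medium.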

[8] = read-out: Early growth response protein 1 (EGR1) transcription factor, EGR1 (gene 1958); assay: LTEA_HepaRG_EGR1: Life Technologies and Expression Analysis (LTEA) Assay for Early growth response protein 1 (EGR1) transcription factor using HepaRG (AID 2283490)
How it was run: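 EGR1 expression change in human HepaRG after 48 h chemical exposure, assessed by housekeeping-normalized qRT-PCR; concentration-response up to 100 uM, fitted in both directions against DMSO controls.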

[9] = read-out: Ezrin (EZR), EZR (gene 7430); assay: LTEA_HepaRG_EZR: Life Technologies and Expression Analysis (LTEA) Assay for Ezrin (EZR) using HepaRG (AID 2283491)
How it was run: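 Read-out is EZR transcript level by qRT-PCR, normalized to three housekeeping genes and fitted bidirectionally against the DMSO control. Human HepaRG cells received test chemicals for 48 h at eight half-log concentrations up to 100 uM in 0.5% DMSO.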

[10] = read-out: Cytochrome P450 3A7 (Homo sapiens) (UniProt P24462); assay: LTEA_HepaRG_CYP3A7: Life Technologies and Expression Analysis (LTEA) Assay for CYP3A7 using HepaRG (AID 2283492)
How it was run: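 Cells were thawed, plated, cultured 48 h, then treated for a further 48 h with chemicals (eight-point half-log series from 100 uM, 0.5% DMSO). RNA was isolated and CYP3A7 expression quantified by qRT-PCR normalised to ACTB, GAPDH and POLR2A.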

Measured: AC50

Cytochrome P450 3A4 (Homo sapiens), sequence (P08684 whole entry, looked up): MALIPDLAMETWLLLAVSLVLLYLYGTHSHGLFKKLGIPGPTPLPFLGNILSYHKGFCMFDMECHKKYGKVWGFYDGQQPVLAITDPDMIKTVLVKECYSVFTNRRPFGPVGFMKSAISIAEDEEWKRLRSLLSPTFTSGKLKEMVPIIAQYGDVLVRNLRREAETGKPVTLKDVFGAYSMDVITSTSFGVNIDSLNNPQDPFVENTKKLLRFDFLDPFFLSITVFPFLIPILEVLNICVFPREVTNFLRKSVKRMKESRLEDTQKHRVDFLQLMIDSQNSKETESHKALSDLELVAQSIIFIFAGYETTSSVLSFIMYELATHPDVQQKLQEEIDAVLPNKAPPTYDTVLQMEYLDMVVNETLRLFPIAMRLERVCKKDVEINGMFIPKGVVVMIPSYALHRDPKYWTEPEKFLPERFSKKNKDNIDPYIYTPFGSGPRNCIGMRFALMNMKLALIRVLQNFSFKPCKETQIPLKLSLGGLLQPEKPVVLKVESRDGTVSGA
Cytochrome P450 3A7 (Homo sapiens), sequence (P24462 whole entry, looked up): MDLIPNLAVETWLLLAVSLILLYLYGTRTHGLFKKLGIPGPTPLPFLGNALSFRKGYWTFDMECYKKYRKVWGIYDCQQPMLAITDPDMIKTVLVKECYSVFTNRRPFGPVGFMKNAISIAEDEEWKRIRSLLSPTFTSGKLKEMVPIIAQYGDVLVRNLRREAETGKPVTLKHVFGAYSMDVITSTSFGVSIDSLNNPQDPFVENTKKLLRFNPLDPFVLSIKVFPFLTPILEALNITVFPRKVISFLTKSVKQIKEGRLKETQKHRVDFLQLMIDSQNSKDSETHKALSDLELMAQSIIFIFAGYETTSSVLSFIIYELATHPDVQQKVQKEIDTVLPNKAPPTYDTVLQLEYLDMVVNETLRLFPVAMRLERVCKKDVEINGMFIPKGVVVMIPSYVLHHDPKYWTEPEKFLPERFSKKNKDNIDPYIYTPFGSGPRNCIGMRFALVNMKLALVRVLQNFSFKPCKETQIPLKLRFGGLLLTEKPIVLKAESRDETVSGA

Cc1ccc(S(=O)(=O)O)cc1C
inactive: all assays above

COc1ccc2sc(C(=O)Nc3nnn[nH]3)c(OC(C)C)c2c1
active: [2] 50 µM | [3] 91.6 µM | [6] 13.2 µM | [7] 22 µM | [8] 74.8 µM | [10] 87.2 µM
inactive: [1] | [4] | [5] | [9]

O=C(OC[C@H]1O[C@@H](OC(=O)c2cc(O)c(O)c(OC(=O)c3cc(O)c(O)c(O)c3)c2)[C@H](OC(=O)c2cc(O)c(O)c(OC(=O)c3cc(O)c(O)c(O)c3)c2)[C@@H](OC(=O)c2cc(O)c(O)c(OC(=O)c3cc(O)c(O)c(O)c3)c2)[C@@H]1OC(=O)c1cc(O)c(O)c(OC(=O)c2cc(O)c(O)c(O)c2)c1)c1cc(O)c(O)c(OC(=O)c2cc(O)c(O)c(O)c2)c1
inactive: [7] | [8] | [9]
active: [1] 15.2 µM | [2] 10.4 µM | [3] 5.26 µM | [4] 10.4 µM | [5] 11.3 µM | [6] 4.58 µM | [10] 8.99 µM

O=C(O)CCN(C1(C(=O)NO)CCCC1)S(=O)(=O)c1ccc(Oc2ccc(F)cc2)cc1
active: [5] 22.8 µM
inactive: all other assays above

C1N2CN3CN1CN(C2)C3
inactive: all assays above

C=CC(=C)CCC=C(C)C
inactive: all assays above

CCCCC(CC)COC(=O)CCCCCCCCC(=O)OCC(CC)CCCC (stereo not given)
inactive: all assays above

Cc1ccc(C)c(O)c1
inactive: all assays above

Cc1c(-c2cccnc2)c2ccccc2n1CCCCC(=O)O
active: [10] 21.3 µM
inactive: all other assays above

CC(=O)OC[C@H]1O[C@@](COC(C)=O)(O[C@H]2O[C@H](COC(C)=O)[C@@H](OC(C)=O)[C@H](OC(C)=O)[C@H]2OC(C)=O)[C@@H](OC(C)=O)[C@@H]1OC(C)=O
inactive: all assays above

O=C(O)CC(O)C(=O)O (stereo not given)
inactive: all assays above

Nc1cccc(N)c1
inactive: all assays above

O=c1n(CC2CO2)c(=O)n(CC2CO2)c(=O)n1CC1CO1 (stereo not given)
active: [5] 78.3 µM
inactive: all other assays above

COCCOCCOCCOC
inactive: all assays above

O=C(O)c1cccc(N(Cc2cccnc2)c2ccc(OC(F)F)c(OC(F)F)c2)c1
active: [3] 5.18 µM | [5] 43.5 µM | [8] 50 µM
inactive: all other assays above

CC(=O)OCCC(C)C
inactive: all assays above

O=C(NS(=O)(=O)/C=C/c1ccccc1)c1ccc(F)cc1Cl
active: [3] 22.3 µM | [5] 11.3 µM | [10] 28.7 µM
inactive: all other assays above

Oc1ccc2c(c1)-c1ccccc1C2
inactive: all assays above

CCCC(=O)OCC
inactive: all assays above

CCOCCO
inactive: all assays above
